Experimental data reported in PubChem BioAssay.
Inconclusive results are not listed. Active and inactive are the calls of the source. Unless noted, no cut-off is given here; in the data, nearly all actives have AC50 up to about 26 µM.

Columns and labels:
[1] = viability loss in pontine glioma line – cell-based, SU-DIPG-XVII, MIPE5.0, CellTiter-Glo, qHTS, dose response (AID 1347060); details: CellTiter-Glo ATP luminescence;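 for AC50: cells exposed to compound for 48 hours before viability readout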
[2] = viability loss in pontine glioma line – cell-based, SU-DIPG-XIII, MIPE5.0, CellTiter-Glo, qHTS, dose response (AID 1347064; cut-off not given, nearly all actives have AC50 up to about 23 µM;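 for AC50: cells exposed to compound for 48 hours before the viability read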); details: CellTiter-Glo ATP luminescence
[3] = viability loss in pontine glioma line – cell-based, SU-DIPG-XXV, MIPE5.0, CellTiter-Glo, qHTS, dose response (AID 1347065); details: CellTiter-Glo ATP luminescence;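 note: cells exposed to compound for 48 hours before ATP readout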
[4] = growth inhibition of DIPG cells – cell-based, MIPE4.0 library, CellTiter-Glo luminescence, qHTS (AID 1347066; cut-off not given, nearly all actives have AC50 up to about 30 µM;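 note: cells exposed to compound for 48 hours before readout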); details: SU-DIPG-VI viability, CellTiter-Glo ATP luminescence
[5] = JHH-DIPG-1 glioma cell viability, MIPE5.0 library, CellTiter-Glo luminescence, qHTS (AID 1347067); details: JHH-DIPG-1 glioma viability, CellTiter-Glo ATP luminescence;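 note: cells exposed to compound for 48 hours before readout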
[6] = growth inhibition of DIPG cells – cell-based, MIPE5.0 library, qHTS (AID 1347068; cut-off not given, nearly all actives have IC50 up to about 30 µM); details: SU-DIPG-XXV viability
[7] = viability loss with induced miR-34 in A549 – imaging, A549 dox-inducible miR-34, nuclei and caspase counts, primary screen (AID 1347080;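 active = compounds whose cell count with miR-34 switched on is under 0.7 times the count with it off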); details: A549 miR-34 inducible, Hoechst nuclei count, 48 h
[8] = compounds altering HSF1 focus formation in cells – imaging, Selleck Cancer Library (AID 1347162; in the data active = plate-normalised HSF1 focus index below about 0.46); details: human cells, HSF1 nuclear foci imaging, at 10 µM; SSMD: measured here: HSF1 foci SSMD mean; cell count: measured here: cell number; plate-normalised HSF1 focus index: stronger effect = lower value
[9] = MELAS cybrid and Rieske KO viability enhancers – cell-based, MELAS cybrids, Rieske KO mouse fibroblasts, CellTiter-Glo, primary screen (AID 1508586;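 active = mean z-score across replicates of 1.96 or higher in either the MELAS or the Rieske mutant cell line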;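 note: z relative to plate mean and SD of compound and empty wells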); details: low glucose
[10] = drug combination growth inhibition, ovarian cancer – cell-based, oncology-focused library, rucaparib conditional, profiling panel (AID 1508598;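 active = normalized viability below 100% at a tested concentration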); details: patient-derived ovarian cancer cells, CellTiter-Glo viability, 144 h, stronger effect = lower value
[11] = stronger effect = lower value, cell number ratio, induced over uninduced
[12] = measured here: relative caspase fold change +Dox/-Dox
[13] = measured here: total cells with miR-34 induction, stronger effect = lower value
[14] = measured here: total cells without miR-34 induction
[15] = MELAS cybrid survival, CellTiter-Glo 48 h, stronger effect = higher value
[16] = Rieske KO mouse fibroblast survival, CellTiter-Glo 72 h

Cc1c[nH]c2ncnc(N3CCC(CN)(C(=O)Nc4cccc(OC(=O)N(C)C)c4)CC3)c12
active: AC50 [2] 11.8 µM | AC50 [3] 16.6 µM
inactive: outcome [1]

CCCCOc1nc(N)c2c(n1)N(Cc1cccc(CN3CCCC3)c1)CC(=O)N2
inactive: outcome [1] | outcome [2] | outcome [3]

CCO[C@@H]1OC(=O)C[C@@H]1NC(=O)[C@@H]1CCCN1C(=O)[C@@H](NC(=O)c1ccc(N)c(Cl)c1)C(C)(C)C
inactive: outcome [2] | outcome [3] | outcome [4] | outcome [5] | outcome [6]
active: AC50 [1] 23.5 µM

CC#CC(=O)N1CCC[C@H]1c1nc(-c2ccc(C(=O)Nc3ccccn3)cc2)c2c(N)nccn12
inactive: outcome [1] | outcome [2] | outcome [3] | outcome [5]

CC(C)(C)NC(=O)c1cncn1C1CCN(c2ccc(-c3nnc(C(F)(F)F)o3)cn2)CC1
active: AC50 [1] 10.5 µM | AC50 [2] 5.9 µM | AC50 [3] 1.48 µM

Cc1cc(C(=O)Nc2cc(Nc3ccc4c(/C=C/c5ccccn5)n[nH]c4c3)ccc2F)n(C)n1
active: AC50 [1] 8.33 µM | AC50 [2] 7.42 µM | AC50 [3] 3.72 µM | AC50 [5] 16.6 µM

CCCc1cc(C(=O)N[C@H](Cc2ccc(-c3cccc(OC(F)(F)F)c3)nc2)C(=O)N[C@@H]2CCNC2)sc1C
active: AC50 [1] 23.5 µM | AC50 [2] 16.6 µM | AC50 [3] 20.9 µM | AC50 [5] 10.5 µM

CCCc1cc(C)[nH]c(=O)c1CNC(=O)c1cc(-c2ccnc(N3CCN(C)CC3)c2)cc2c1cnn2C(C)C
inactive: outcome [1] | outcome [2] | outcome [3]

OC1CCC(Nc2ncc3nc(Nc4c(F)cc(F)cc4F)n([C@@H]4CCOC4)c3n2)CC1 (stereo partly drawn)
inactive: outcome [1] | outcome [2] | outcome [3] | outcome [4] | outcome [5] | outcome [6]

O=C(/C=C\n1cnc(-c2cc(C(F)(F)F)cc(C(F)(F)F)c2)n1)NNc1ccccn1
active: AC50 [1] 2.95 µM | AC50 [2] 0.295 µM | AC50 [3] 5.25 µM | AC50 [5] 13.2 µM

NC(=O)C1CCCc2c1[nH]c1ccc(Cl)cc21 (stereo not drawn)
-0.725: z-score [9, 16]
7360: cell count [7, 13]
0.695: fold change [7, 12]
1.46: SSMD [8]
inactive: outcome [1] | outcome [2] | outcome [3] | outcome [4] | outcome [5] | outcome [6] | fold change [7, 11] 1.01 | plate-normalised HSF1 focus index [8] 1.08 | z-score [9, 15] -0.456 | viability ([10]; at 0.000305 µM, OCI-C5x cells, with rucaparib 10 µM, 100% = cells with rucaparib alone) 114% | viability ([10]; at 0.000305 µM, OCI-C5x cells, without rucaparib) 113% | viability ([10]; at 0.00122 µM, OCI-C5x cells, with rucaparib 10 µM, 100% = cells with rucaparib alone) 118% | viability ([10]; at 0.00122 µM, OCI-C5x cells, without rucaparib) 119% | viability ([10]; at 0.00122 µM, OCI-P5x cells, with rucaparib 20 µM, 100% = cells with rucaparib alone) 109% | viability ([10]; at 0.00122 µM, OCI-P5x cells, without rucaparib) 101% | viability ([10]; at 0.00488 µM, OCI-C5x cells, with rucaparib 10 µM, 100% = cells with rucaparib alone) 117% | viability ([10]; at 0.00488 µM, OCI-C5x cells, without rucaparib) 114% | viability ([10]; at 0.00488 µM, OCI-P5x cells, with rucaparib 20 µM, 100% = cells with rucaparib alone) 105% | viability ([10]; at 0.00488 µM, OCI-P5x cells, without rucaparib) 111% | viability ([10]; at 0.0195 µM, OCI-C5x cells, with rucaparib 10 µM, 100% = cells with rucaparib alone) 106% | viability ([10]; at 0.0195 µM, OCI-C5x cells, without rucaparib) 115% | viability ([10]; at 0.0195 µM, OCI-P5x cells, with rucaparib 20 µM, 100% = cells with rucaparib alone) 109% | viability ([10]; at 0.0195 µM, OCI-P5x cells, without rucaparib) 116% | viability ([10]; at 0.0781 µM, OCI-C5x cells, with rucaparib 10 µM, 100% = cells with rucaparib alone) 113% | viability ([10]; at 0.0781 µM, OCI-C5x cells, without rucaparib) 112% | viability ([10]; at 0.0781 µM, OCI-P5x cells, with rucaparib 20 µM, 100% = cells with rucaparib alone) 105% | viability ([10]; at 0.0781 µM, OCI-P5x cells, without rucaparib) 117% | viability ([10]; at 0.313 µM, OCI-C5x cells, with rucaparib 10 µM, 100% = cells with rucaparib alone) 112% | viability ([10]; at 0.313 µM, OCI-C5x cells, without rucaparib) 124% | viability ([10]; at 0.313 µM, OCI-P5x cells, with rucaparib 20 µM, 100% = cells with rucaparib alone) 105% | viability ([10]; at 0.313 µM, OCI-P5x cells, without rucaparib) 120% | viability ([10]; at 1.25 µM, OCI-C5x cells, with rucaparib 10 µM, 100% = cells with rucaparib alone) 109% | viability ([10]; at 1.25 µM, OCI-C5x cells, without rucaparib) 118% | viability ([10]; at 1.25 µM, OCI-P5x cells, with rucaparib 20 µM, 100% = cells with rucaparib alone) 107% | viability ([10]; at 1.25 µM, OCI-P5x cells, without rucaparib) 120% | viability ([10]; at 5 µM, OCI-C5x cells, without rucaparib) 124% | viability ([10]; at 5 µM, OCI-P5x cells, without rucaparib) 114%
6830: cell count [8]
active: viability ([10]; at 0.000305 µM, OCI-P5x cells, with rucaparib 20 µM, 100% = cells with rucaparib alone) 92.1% | viability ([10]; at 0.000305 µM, OCI-P5x cells, without rucaparib) 96.9% | viability ([10]; at 5 µM, OCI-C5x cells, with rucaparib 10 µM, 100% = cells with rucaparib alone) 100% | viability ([10]; at 5 µM, OCI-P5x cells, with rucaparib 20 µM, 100% = cells with rucaparib alone) 95%
7260: cell count [7, 14]

CC(C)NC(=O)C1CCC(n2c(NC(=O)c3ccc(F)cc3)nc3ccc(CN4CCC(C(C)(C)O)CC4)cc32)CC1 (stereo not drawn)
inactive: outcome [5]
active: AC50 [1] 9.1 µM | AC50 [2] 7.23 µM | AC50 [3] 6.45 µM

CC[C@@H](C)Nc1cc(C(=O)NC2CC3CCC(C2)N3c2ccc(C(=O)C3CC3)cn2)c(C)cc1C(N)=O (stereo partly drawn)
active: AC50 [1] 0.148 µM | AC50 [2] 0.209 µM | AC50 [3] 0.186 µM | AC50 [5] 0.209 µM

COC1=C2C[C@H](C)C[C@H](OC)[C@H](O)[C@@H](C)/C=C(/C)[C@H](OC(N)=O)[C@@H](OC)/C=C\C=C(\C)C(=O)NC(=CC1=O)C2=O
active: AC50 [1] 0.235 µM | AC50 [2] 0.118 µM | AC50 [3] 0.417 µM

Cn1nccc1Nc1nccc(-c2ccn([C@H](CO)c3ccc(Cl)c(F)c3)c(=O)c2)n1
active: AC50 [1] 18.6 µM | AC50 [2] 10.5 µM | AC50 [3] 18.6 µM | AC50 [5] 1.48 µM

NS(=O)(=O)Oc1ccc2c3c(c(=O)oc2c1)CCCCC3
inactive: outcome [1] | outcome [2] | outcome [3] | outcome [5]

CCC[C@H](NC(=O)[C@@H]1[C@H]2CCC[C@H]2CN1C(=O)[C@@H](NC(=O)[C@@H](NC(=O)c1cnccn1)C1CCCCC1)C(C)(C)C)C(=O)C(=O)NC1CC1
active: AC50 [5] 18.6 µM
inactive: outcome [1] | outcome [2] | outcome [3] | outcome [4] | outcome [6]

Cc1cc(-c2ccc(CC(=O)Nc3ccc(-c4cccnc4)cc3)cc2)ccn1
7810: cell count [7, 13]
0.839: fold change [7, 12]
inactive: outcome [1] | outcome [2] | outcome [3] | outcome [4] | outcome [5] | outcome [6] | fold change [7, 11] 0.957 | z-score [9, 15] -0.327
8160: cell count [7, 14]
-0.153: z-score [9, 16]

O=C(NOCCO)c1ccc2cncn2c1Nc1ccc(I)cc1F
active: AC50 [1] 0.148 µM | AC50 [2] 0.148 µM | AC50 [3] 0.332 µM | AC50 [5] 0.105 µM
